# High-throughput results: PubChem BioAssay, The Scripps Research Institute Molecular Screening Center
# Most compounds without a hit are left out; they make up all but 1.1% or so of the library.
# MOR-DOR ag: agonists of OPRM1-OPRD1 heterodimerization, primary screen, cell-based, luminescence; activation, % at 9.3 µM; Mu-type opioid receptor (Homo sapiens) + Delta-type opioid receptor (Homo sapiens), …; 340,000 compounds, 0.3% hits; cells; in the data active = activation above about 18%;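 also: 0% = vehicle-treated cells and 100% = reference agonist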
# Target sequence (P35372 whole entry, looked up): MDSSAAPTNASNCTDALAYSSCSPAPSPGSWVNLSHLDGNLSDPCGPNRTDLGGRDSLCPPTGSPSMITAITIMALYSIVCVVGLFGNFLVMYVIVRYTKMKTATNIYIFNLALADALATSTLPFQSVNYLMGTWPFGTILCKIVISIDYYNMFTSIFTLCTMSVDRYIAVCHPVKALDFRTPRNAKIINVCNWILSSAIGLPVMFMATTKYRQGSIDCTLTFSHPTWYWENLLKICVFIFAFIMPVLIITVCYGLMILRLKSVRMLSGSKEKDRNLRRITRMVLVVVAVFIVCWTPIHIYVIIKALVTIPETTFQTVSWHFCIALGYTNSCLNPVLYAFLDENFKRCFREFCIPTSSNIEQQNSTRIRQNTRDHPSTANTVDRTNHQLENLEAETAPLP
# Target sequence (P41143 whole entry, looked up): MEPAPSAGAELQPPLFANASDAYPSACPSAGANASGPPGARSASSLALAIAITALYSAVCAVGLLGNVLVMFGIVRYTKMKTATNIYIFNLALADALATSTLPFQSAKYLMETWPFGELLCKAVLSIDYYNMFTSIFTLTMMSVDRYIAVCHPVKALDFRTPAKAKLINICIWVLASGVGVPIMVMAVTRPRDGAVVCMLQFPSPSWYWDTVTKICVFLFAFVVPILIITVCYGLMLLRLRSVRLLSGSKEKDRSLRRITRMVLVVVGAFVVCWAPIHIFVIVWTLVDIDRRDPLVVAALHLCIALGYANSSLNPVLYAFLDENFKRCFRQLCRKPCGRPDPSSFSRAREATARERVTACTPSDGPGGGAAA
# HTR5A ag ctr: HTR5A agonists in luminescence cell assay, primary screen, counter-screen for OPRM1-OPRD1 heterodimer agonist project, full-deck HTS | cell-based | activation, % at 9.3 µM | 340,000 compounds, 0.61% hits | AID 504692, 2011; in the data active = activation mostly above about 9.5%, no sharp cut-off; inactive = mostly below about 7.6%;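 also: 0% = cells with vehicle only and 100% = reference agonist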
# MOR-DOR inv ag: inverse agonists of MOR-DOR heterodimerization, primary screen, cell-based, luminescence | inhibition, % at 9.3 µM | Mu-type opioid receptor (Homo sapiens) + Delta-type opioid receptor (Homo sapiens), … | 340,000 compounds, 0.21% hits | AID 504357, 2011 | cell-based MOR-DOR heterodimer luminescence, inverse agonism; in the data active = inhibition above about 22%, passing the limit was not always enough;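 also: 0% = cells with DMSO and 100% = wells without cells with DMSO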
# HTR5A inv ctr: HTR5A inverse agonists in luminescence cell assay, primary screen, counter-screen for OPRM1-OPRD1 heterodimer inverse agonist project, full-deck HTS; 5-hydroxytryptamine receptor 5A (Homo sapiens), P47898; HTR5A cell line, inverse agonism; inhibition, % at 9.3 µM; 340,000 compounds, 0.083% hits; in the data active = inhibition mostly above about 23%, no sharp cut-off; inactive = mostly below about 18%;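 also: 0% = cells with DMSO and 100% = no-cell wells with DMSO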
# Starred values were filed as active, the others as inactive; i = inactive.
SMILES,MOR-DOR ag,HTR5A ag ctr,MOR-DOR inv ag,HTR5A inv ctr
CCOC(=O)c1c(NC(=O)CN2CCCCC2)sc(CN(C)C)c1-c1ccccc1,-1,8.1*,8,-21
O=C(Nc1ccc(N2CCN(Cc3ccccc3F)CC2)cc1)c1ccccc1[N+](=O)[O-],1,2,-3,-12
c1ccc(-c2ccc3ccccc3n2)cc1,-1,1,5,-6
O=C1NC2(CCCCC2)C(=O)N1CC(=O)N1CCc2ccccc21,0,11*,2,-40
Cc1cc(NC(=O)c2cc3cccc([N+](=O)[O-])c3[nH]2)ccc1F,6,12*,-30,-36
CC1=NN(c2ccc(C)cc2)C(=O)/C1=C\C=C\c1ccccc1,0,-6,1,-2
CCOC(=O)CNC(=O)CSc1nc2nc(C)c(Br)cc2[nH]1,2,13*,-10,14
CCOC(=O)C1(CC2CCCCO2)CCN(Cc2nccn2-c2cccc(C)c2)CC1 (stereo not given),13,4,-64,6
Cc1csc(NC(=O)c2c(O)c3c(n(CC(C)C)c2=O)CCCC3)n1,-3,11*,18,-15
Cc1cc(-c2ccccc2)nc(N/N=C/c2cccnc2)n1,0,11*,0,-27
Cc1ccc(N=c2c([N+](=O)[O-])nn(-c3ccccc3)n2O)c(C)c1,7,11*,-37,-15
O=C(N/N=C/c1sc(=O)n(Cc2ccc(Br)cc2)c1Cl)c1ccco1,27*,26*,-133,-87
COc1ccc(-c2nnc(NC(=O)CS(=O)(=O)c3ccc(F)cc3)o2)c(OC)c1,-3,-1,14,9
O=C(CN(Cc1ccccc1)C(=O)CCl)c1cccc(Br)c1,33*,38*,-152,-15
CCCN1CCN(CCCNC(=O)C(CC)n2nc(C)c3sc4ccccc4c3c2=O)CC1 (stereo not given),-3,10*,15,6
COc1ccc(C(=O)COC(=O)CCN2C(=O)C3C4CC(C(Br)C4Br)C3C2=O)cc1 (stereo not given),-1,13,9,24
O=c1cc2c(=O)oc3cc(O)c(O)oc3c2c(O)c1O,-1,2,5,-8
CCOC(=O)c1c(C)[nH]c(C)c1C(=O)COC(=O)CCc1ccccc1,-1,13*,5,-5
COc1ccc(C(CNC(=O)c2cccc(S(=O)(=O)Nc3ccc(F)cc3)c2)N(C)C)cc1 (stereo not given),4,-4,-20,10
CCOc1ccc(/C=C/C(=O)OCC(=O)NCCc2ccc(OCC)c(OCC)c2)cc1OC,-1,0,4,-1
O=C(N/C(=C/c1ccccc1Cl)C(=O)N1CCCC1)c1ccccc1,0,14*,-1,3
N#CC(C#N)=C1C=CC=CN1/C(=C\c1ccco1)C(=O)c1ccc(Br)cc1,-5,-2,29*,-4
Cc1cccc(NC(=S)N2CCOCC2)c1C,1,11*,-5,-31
Cc1nn(-c2ccccc2)c(C)c1C(=O)OC(C)C(=O)NC1CCCCC1 (stereo not given),0,-2,-2,6
COc1ccc(Nc2nc(S(=O)(=O)c3ccc(C)cc3)c(Cl)s2)cc1,9,13*,-66,-35
SMILES,MOR-DOR ag,HTR5A ag ctr,MOR-DOR inv ag,HTR5A inv ctr
CC(C)c1ccc(S(=O)(=O)/N=C2\C=C(NS(=O)(=O)c3ccccc3)C(=O)c3ccccc32)cc1,-5,-6,30*,15
Cc1ccc(-c2cc(C(=O)Nc3cccnc3)c3ccccc3n2)s1,8,10*,-41,-33
Cc1ccc(NC(=S)NNC(=O)Nc2ccccc2)cc1,-6,-11,34*,29*
S=C(Nc1ccccc1)N1N=C(c2cccs2)CC1c1cccs1 (stereo not given),2,1,-13,-2
CC(C)c1ccc(/C=C(\NC(=O)c2ccccc2)C(=O)NCCCN2CCOCC2)cc1,-2,4,12,-3
Cc1ccc(NC(=O)COc2cccc3c2OC(C)(C)C3)c(O)c1,-3,13*,10,-45
CCOC(=O)c1c(NC(=O)CSc2n[nH]c(-c3ccco3)n2)sc(C)c1C,0,5,0,-24
COc1ccccc1NC(=O)Nc1nnc(C(C)c2ccccc2)s1 (stereo not given),4,12*,-19,-42
O=C1CC(C(=O)O)S/C(=N\NC(=O)c2ccccc2)N1 (stereo not given),-2,12*,9,11
COc1ccc(Cl)cc1S(=O)(=O)n1ccnc1,-3,9.2*,12,-34
